As a reminder, the AC50 is the concentration at which the activity in the assay is half-maximal.

In assay [1] the target is Transcription factor E2F1 (Homo sapiens) (UniProt Q01094). The assay is described as follows: ATG_E2F_CIS: Attagene CIS-FACTORIAL HepG2 Assay for human E2F Transcription Factor 1 (AID 2282935). To be noted: HepG2 Attagene cis-reporter, E2F reporter RNA transcripts; actives raise or lower the signal. The procedure, abridged: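 Total RNA from 24 h-treated, reporter-transfected HepG2 cells undergoes DNase I treatment, oligo(dT) reverse transcription, PCR and 6-FAM primer extension before capillary electrophoresis.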
Sequence of Transcription factor E2F1 (Homo sapiens) (Q01094 whole entry, looked up): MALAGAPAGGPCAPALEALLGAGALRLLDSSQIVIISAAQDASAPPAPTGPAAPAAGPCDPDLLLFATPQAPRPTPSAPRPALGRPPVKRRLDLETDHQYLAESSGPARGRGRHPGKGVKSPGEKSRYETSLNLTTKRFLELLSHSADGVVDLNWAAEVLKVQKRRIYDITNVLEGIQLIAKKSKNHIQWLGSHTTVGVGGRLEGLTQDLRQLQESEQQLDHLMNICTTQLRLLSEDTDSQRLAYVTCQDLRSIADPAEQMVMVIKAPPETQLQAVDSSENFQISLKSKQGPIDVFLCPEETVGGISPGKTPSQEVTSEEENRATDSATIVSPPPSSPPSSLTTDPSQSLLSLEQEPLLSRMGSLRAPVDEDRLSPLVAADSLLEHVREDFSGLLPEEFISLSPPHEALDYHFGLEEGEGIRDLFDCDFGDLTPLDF

A short description of assay [2]: ATG_E_Box_CIS: Attagene CIS-FACTORIAL HepG2 Assay for human Enhancer Box (E-box) (AID 2282936). The note with it: HepG2 E-box cis-reporter transcription, actives raise or lower the signal. The procedure, abridged:
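DMSO served as negative control and baseline for bidirectional fitting. Human hepatoma HepG2 cells, transiently transfected with cis-reporter constructs, were dosed 24 h; reporter mRNA read by RT-PCR and capillary electrophoresis.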

Assay [3] in a line: ATG_M_61_CIS: Attagene CIS-FACTORIAL HepG2 Assay for M61 Transcription Factor (Internal Marker) (AID 2282937). To be noted: HepG2 Attagene CIS-FACTORIAL M61 internal marker reporter; actives raise or lower the signal. The gist of the method: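 Readout: fluorescent reporter mRNA fragments resolved by capillary electrophoresis after RT-PCR. Transiently transfected human HepG2 cells carried MRTU constructs reporting endogenous TF activity; 24 h chemical exposure; gain or loss of signal fitted relative to DMSO.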

Assay [4] is described as follows: ATG_EGR_CIS: Attagene CIS-FACTORIAL HepG2 Assay for human Early Growth Response 1 (EGR1) (AID 2282938). The note with it: HepG2 Attagene CIS-FACTORIAL EGR reporter mRNA; actives raise or lower the signal. The procedure, abridged:
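Read-out: fluorescent reporter-mRNA fragments resolved by capillary electrophoresis after RT-PCR, 24 h post-dose in transiently transfected HepG2. Endogenous transcription-factor activity reported via cis-element-regulated reporter units; gain or loss fitted relative to DMSO.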

A short description of assay [5]: ATG_M_19_CIS: Attagene CIS-FACTORIAL HepG2 Assay for M19 Transcription Factor (Internal Marker) (AID 2282939). The note with it: HepG2 Attagene CIS-FACTORIAL M19 internal marker reporter; actives raise or lower the signal. The gist of the method: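 Readout: fluorescent reporter-transcript fragments by capillary electrophoresis after RT-PCR. Human HepG2 liver cells carried transfected MRTU constructs reporting endogenous transcription-factor activity; exposure 24 h. Gain or loss of signal fitted relative to DMSO.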

Assay [6] can be described thus: ATG_ERE_CIS: Attagene CIS-FACTORIAL HepG2 Assay for Estrogen Response Element (ERE) (AID 2282940). To be noted: HepG2 ERE cis-reporter, Attagene RNA transcript; actives raise or lower the signal. The gist of the method:
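Readout: reporter mRNA induction by RT-PCR, FAM-labelled primer extension, HpaI digestion and capillary electrophoresis, 24 h after dosing transfected HepG2 cells. Endogenous transcription factors act on cis-element-regulated reporters. Gain or loss fitted against DMSO.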

Assay [7] can be described thus: ATG_Ets_CIS: Attagene CIS-FACTORIAL HepG2 Assay for human Erythroblast Transformation Specific (ETS) (AID 2282941). The note with it: HepG2 ETS cis-reporter transcription, actives raise or lower the signal. The procedure, abridged: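 HepG2 cells transiently transfected with cis-promoter reporter transcription units were dosed for 24 h; reporter mRNA was measured by RT-PCR, 6-FAM primer extension, HpaI digestion and capillary electrophoresis, with bidirectional fitting against DMSO baseline.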

Assay [8] in a line: ATG_FoxO_CIS: Attagene CIS-FACTORIAL HepG2 Assay for human Forkhead box O (FoxO) (AID 2282943). To be noted: HepG2 Attagene cis-reporter, FoxO element, mRNA; actives raise or lower the signal. The procedure, abridged:
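Endogenous transcription factor activity read from multiplexed cis-promoter reporter transcripts in transiently transfected HepG2, 24 h after dosing. Reporter RNA measured via RT-PCR plus capillary electrophoresis of FAM-labeled products; gain or loss relative to DMSO.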

The nature of assay [9]: ATG_GATA_CIS: Attagene CIS-FACTORIAL HepG2 Assay for human GATA Binding Protein (AID 2282944). The note with it: HepG2 GATA cis-element reporter, Attagene multiplex mRNA; actives raise or lower the signal. The gist of the method: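 Read-out: fluorescent reporter mRNA fragments resolved by capillary electrophoresis after RT-PCR. Human liver HepG2 cells carried transiently transfected cis-regulated reporter constructs; chemicals incubated 24 h; gain or loss of signal fitted relative to DMSO.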

The target of assay [10] is Hepatocyte nuclear factor 3-beta (Homo sapiens) (UniProt Q9Y261). Kind of assay: ATG_FoxA2_CIS: Attagene CIS-FACTORIAL HepG2 Assay for human Forkhead box A2 (FOXA2) (AID 2282942). The note with it: HepG2 cis-reporter transcription factor activity, 24 h; actives raise or lower the signal. The procedure, abridged:
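Readout: fluorescent reporter transcripts resolved by capillary electrophoresis after RT-PCR. Transiently transfected HepG2, 24 h compound exposure, endogenous TF activity at cis promoter elements. Gain or loss of signal fitted relative to DMSO.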

The source made the active and inactive calls. The calls were made as follows: active = hit-call score of the fitted dose curve at least 0.9, where 1 is the maximum; inactive = score below 0.9.

Sequence of Hepatocyte nuclear factor 3-beta (Homo sapiens) (Q9Y261 whole entry, looked up): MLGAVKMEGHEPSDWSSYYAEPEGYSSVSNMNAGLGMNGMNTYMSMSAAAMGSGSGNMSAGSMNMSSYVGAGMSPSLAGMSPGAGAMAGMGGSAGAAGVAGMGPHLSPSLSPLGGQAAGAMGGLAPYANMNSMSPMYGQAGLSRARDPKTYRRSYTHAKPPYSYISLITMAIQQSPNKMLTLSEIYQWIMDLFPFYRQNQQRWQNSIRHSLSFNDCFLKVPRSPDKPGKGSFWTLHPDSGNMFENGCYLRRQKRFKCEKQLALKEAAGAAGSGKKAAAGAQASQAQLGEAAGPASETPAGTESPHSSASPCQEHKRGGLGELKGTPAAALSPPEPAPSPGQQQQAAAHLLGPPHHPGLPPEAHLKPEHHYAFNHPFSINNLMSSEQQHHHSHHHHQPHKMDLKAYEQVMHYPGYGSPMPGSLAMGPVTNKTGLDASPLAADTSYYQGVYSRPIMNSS

`C=C(C)C(N)=O`: the result in assay [1], in assay [2], in [3], in assay [4], in assay [5] and in assay [6] was inactive. For the same molecule, the molecule was called inactive in assay [7], in assay [8] and in assay [9].
On to `O=c1cc[nH]cc1`, for which the call in assay [1], in [2], in [3], in assay [4], in [5] and in [6] was inactive. Further, the outcome in assay [7], in assay [8] and in assay [9] was inactive.
Take `COc1ccc(N)c(C)c1`: the result in [1], in assay [2], in assay [3], in assay [4], in assay [5] and in assay [7] was inactive. In addition, the call in assay [10], in assay [8] and in assay [9] was inactive. In addition, the AC50 in assay [6] was 25.5 µM (active).
For `CC(CO)(CO)[N+](=O)[O-]`, the molecule was classed as inactive in [1], in [2], in [3], in assay [4], in [5] and in assay [6]. The molecule was called inactive in assay [7], in [10], in assay [8] and in assay [9].
On to `CCCO[Si](OCCC)(OCCC)OCCC`, for which the AC50 in [1] is 100 µM (active). The result in assay [2], in assay [3], in assay [4], in assay [5], in [6] and in assay [7] was inactive. For the same molecule, the outcome in assay [8] and in assay [9] was inactive.
Regarding `CC(=O)c1ccc(C)cc1`, the result in assay [1], in [2], in assay [3], in [4], in [5] and in assay [6] was inactive. The molecule was called inactive in assay [7], in assay [8] and in assay [9].
In the case of `C=CC(=O)OCC(CO)(COC(=O)C=C)COC(=O)C=C`, the AC50 in assay [1] was 27 µM (active); in [2], 22.2 µM (active); in [4], 5.52 µM (active); in [8], 13.4 µM (active). The result in [3], in assay [5], in assay [6], in [7] and in [9] was inactive.
For `Cc1ccccc1S`, the call in [1], in [2], in [3], in [4], in assay [5] and in assay [7] was inactive. In addition, the AC50 in [6] was 20.5 µM (active); in [8], 134 µM (active).
Turning to `CN(C)C(=O)Nc1ccccc1`, the result in assay [1], in [2], in [3], in assay [4], in [5] and in [6] was inactive. Moreover, the call in assay [7], in assay [8] and in assay [9] was inactive.
Consider `COc1ccccc1NC(=O)CC(C)=O`, for which the molecule was classed as inactive in [1], in assay [2], in assay [3], in assay [4], in assay [5] and in assay [6]. The result in [7] and in [8] was inactive.
Regarding `CCOC(=O)C(=O)OCC`, the outcome in assay [1], in assay [2], in assay [3], in assay [4], in assay [5] and in [6] was inactive. Also, the call in [7], in assay [8] and in assay [9] was inactive.
Turning to `CCCCCCCCCCCCCCCCCC(=O)OCCCCCCCCCCCCCC(C)C`, the call in assay [1], in [2], in [3], in [4], in assay [5] and in assay [7] was inactive. Moreover, the call in [8] was inactive. Moreover, the AC50 in assay [6] is 28.7 µM (active).
`CCCCOCCOCCOCCO`: the outcome in assay [1], in [2], in [3], in [4], in [5] and in [6] was inactive. For the same molecule, the result in assay [7] and in [8] was inactive.
In the case of `CCCc1ccc(O)cc1`, the molecule was classed as inactive in [1], in assay [2], in assay [3], in assay [4], in assay [5] and in assay [7]. The molecule was classed as inactive in [8] and in assay [9]. In addition, in assay [6], the AC50 was 26.8 µM (active).
For `O=C(OCc1ccccc1)c1ccccc1O`, the outcome in [1], in [2], in assay [3], in assay [4], in assay [5] and in assay [7] was inactive. Further, the molecule was called inactive in assay [8] and in assay [9]. Also, in assay [6], the AC50 is 76.3 µM (active).
For the molecule `CC(=O)Oc1c(C)c(C)c2c(c1C)CC[C@@](C)(CCC[C@H](C)CCC[C@H](C)CCCC(C)C)O2`, the call in [1], in assay [2], in [3], in assay [4], in [5] and in assay [6] was inactive. Also, the molecule was called inactive in [7], in [10], in assay [8] and in [9].
With `COc1ccc2[nH]cc(CCNC(C)=O)c2c1`, the molecule was called inactive in assay [1], in assay [2], in [3], in assay [4], in assay [5] and in [6]. Further, the result in [7], in assay [8] and in assay [9] was inactive.
In the case of `C[C@]12CC[C@@H]3c4ccc(O)cc4CC[C@H]3[C@@H]1CC[C@@H]2O`, the molecule was classed as inactive in assay [1], in [2], in [3], in assay [4], in assay [5] and in assay [7]. Moreover, the molecule was called inactive in [10], in [8] and in assay [9].
With `N#CCCCC(C#N)CCC#N` (stereo unspecified), the molecule was classed as inactive in assay [1], in assay [2], in [3], in [4], in assay [6] and in assay [7]. Moreover, the outcome in assay [10], in assay [8] and in assay [9] was inactive.
As to `CCCCCc1cccc(=O)o1`, the call in assay [1], in assay [2], in assay [3], in assay [4], in assay [6] and in assay [7] was inactive. For the same molecule, the molecule was classed as inactive in assay [10], in assay [8] and in [9].
For `[Na+]`, the call in assay [1], in [2], in [3], in assay [4], in [6] and in assay [7] was inactive. For the same molecule, the outcome in [8] and in assay [9] was inactive.
As for `CC1=CC(O)CC(C)(C)C1` (stereo unspecified), the molecule was classed as inactive in [1], in assay [2], in [4], in assay [5], in [6] and in assay [7]. The call in [10] and in assay [8] was inactive.
Take `COC(=O)c1ccc(C(=O)OC)cc1`: the molecule was called inactive in assay [1], in assay [2], in [3], in assay [4], in [6] and in assay [7]. Moreover, the molecule was classed as inactive in [10], in assay [8] and in [9].
For `CC1=CC[C@@H]2C[C@H]1C2(C)C`, the molecule was called inactive in assay [1], in assay [2], in assay [3], in assay [4], in [6] and in assay [7]. Moreover, the call in assay [10], in assay [8] and in [9] was inactive.
Take `CC(C)N1C(=O)c2ccccc2C1=O`: the call in [1], in assay [2], in assay [3], in assay [4], in assay [7] and in assay [10] was inactive. The call in assay [8] and in assay [9] was inactive. The AC50 in [6] is 74.7 µM (active).
Take `O=[N+]([O-])c1cc(N(CCO)CCO)ccc1NCCO`: the outcome in [1], in assay [2], in [3], in assay [4], in [6] and in assay [7] was inactive. Further, the molecule was classed as inactive in assay [10], in [8] and in [9].

The record behind these values is PubChem BioAssay (EPA / NIEHS).
